From the supplement of paper PMC8728848
This is one part of a sample in which the strongest signals are shown more often than they occur.

Experiments:
Test in all cases: glycan array binding signal (z-score within array); higher = stronger binding
Conditions in all cases: glycan notation: IUPAC condensed, linker removed
[1] = target: Fuc(a1-2)Gal(b1-4)GlcNAc(b1-3)Gal(b1-4)GlcNAc(b1-2)Man(a1-3)[Fuc(a1-2)Gal(b1-4)GlcNAc(b1-3)Gal(b1-4)GlcNAc(b1-2)Man(a1-6)]Man(b1-4)GlcNAc(b1-4)GlcNAc
Procedure, shortened: (§1)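 Arrays were curated from the Consortium for Functional Glycomics database, 3228 in total, and kept only where the protein sequence was available. Binding is expressed as a within-array Z-score. This score was averaged across arrays of the same protein sequence at different concentrations or buffers and across linkers, and negative values can be read as non-binding.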

Fuc(a1-2)[Gal(a1-3)]Gal = target: Fuc(a1-2)[Gal(a1-3)]Gal
Procedure, shortened: as §1

[2] = target: Fuc(a1-2)[Gal(a1-3)]Gal(b1-3)GalNAc(b1-3)Gal(a1-4)Gal(b1-4)Glc
Procedure, shortened: as §1

[3] = target: Fuc(a1-2)[GalNAc(a1-3)]Gal
Procedure, shortened: as §1

[4] = target: Gal(a1-3)Gal(b1-3)GlcNAc(b1-3)GalNAc
Procedure, shortened: as §1

[5] = target: Gal(a1-3)Gal(b1-4)GlcNAc(b1-3)GalNAc
Procedure, shortened: as §1

[6] = target: Gal(a1-4)Gal(b1-4)GlcNAc(b1-2)Man(a1-3)[Gal(a1-4)Gal(b1-4)GlcNAc(b1-2)Man(a1-6)]Man(b1-4)GlcNAc(b1-4)GlcNAc
Procedure, shortened: as §1

[7] = target: Gal(b1-3)GlcNAc(b1-3)Gal(b1-4)GlcNAc(b1-6)[Gal(b1-3)GlcNAc(b1-3)]Gal(b1-4)Glc
Procedure, shortened: as §1

[8] = target: Gal(b1-3)[Fuc(a1-4)]GlcNAc(b1-6)GalNAc
Procedure, shortened: as §1

Gal(b1-4)GlcNAc(b1-2)Man = target: Gal(b1-4)GlcNAc(b1-2)Man
Procedure, shortened: as §1

[9] = target: Gal(b1-4)GlcNAc(b1-2)Man(a1-3)[Gal(b1-4)GlcNAc(b1-2)Man(a1-6)][Gal(b1-4)GlcNAc(b1-4)]Man(b1-4)GlcNAc(b1-4)[Fuc(a1-6)]GlcNAc
Procedure, shortened: as §1

[10] = target: Gal(b1-4)GlcNAc(b1-2)Man(a1-3)[Gal(b1-4)GlcNAc(b1-2)Man(a1-6)][GlcNAc(b1-4)]Man(b1-4)GlcNAc(b1-4)[Fuc(a1-6)]GlcNAc
Procedure, shortened: as §1

[11] = target: Gal(b1-4)GlcNAc(b1-2)Man(a1-3)[Gal(b1-4)GlcNAc(b1-2)][GlcNAc(b1-4)]Man(b1-4)GlcNAc(b1-4)GlcNAc
Procedure, shortened: as §1

[12] = target: Gal(b1-4)GlcNAc(b1-3)Gal(b1-4)Glc
Procedure, shortened: as §1

[13] = target: Gal(b1-4)GlcNAc(b1-3)Gal(b1-4)GlcNAc(b1-3)Gal(b1-4)GlcNAc
Procedure, shortened: as §1

[14] = target: Gal(b1-4)GlcNAc(b1-3)Gal(b1-4)GlcNAc(b1-3)Gal(b1-4)GlcNAc(b1-3)Gal(b1-4)GlcNAc(b1-3)Gal(b1-4)GlcNAc(b1-2)Man(a1-3)[Gal(b1-4)GlcNAc(b1-3)Gal(b1-4)GlcNAc(b1-3)Gal(b1-4)GlcNAc(b1-3)Gal(b1-4)GlcNAc(b1-3)Gal(b1-4)GlcNAc(b1-2)Man(a1-6)]Man(b1-4)GlcNAc(b1-4)GlcNAc
Procedure, shortened: as §1

[15] = target: Gal(b1-4)GlcNAc(b1-3)Gal(b1-4)GlcNAc(b1-3)Gal(b1-4)GlcNAc(b1-3)Gal(b1-4)GlcNAc(b1-3)Gal(b1-4)GlcNAc(b1-2)[Gal(b1-4)GlcNAc(b1-3)Gal(b1-4)GlcNAc(b1-3)Gal(b1-4)GlcNAc(b1-3)Gal(b1-4)GlcNAc(b1-3)Gal(b1-4)GlcNAc(b1-6)]Man(a1-6)[Gal(b1-4)GlcNAc(b1-3)Gal(b1-4)GlcNAc(b1-3)Gal(b1-4)GlcNAc(b1-3)Gal(b1-4)GlcNAc(b1-3)Gal(b1-4)GlcNAc(b1-2)Man(a1-3)]Man(b1-4)GlcNAc(b1-4)[Fuc(a1-6)]GlcNAc
Procedure, shortened: as §1

[16] = target: Gal(b1-4)GlcNAc(b1-3)Gal(b1-4)GlcNAc(b1-3)[Gal(b1-4)GlcNAc(b1-3)Gal(b1-4)GlcNAc(b1-6)]GalNAc
Procedure, shortened: as §1

Gal3S(b1-4)GlcNAc6S = target: Gal3S(b1-4)GlcNAc6S
Procedure, shortened: as §1

GalNAc(b1-4)GlcNAc6S = target: GalNAc(b1-4)GlcNAc6S
Procedure, shortened: as §1

[17] = target: GlcNAc(a1-3)Gal(b1-4)GlcNAc
Procedure, shortened: as §1

[18] = target: GlcNAc(a1-4)Gal(b1-3)GlcNAc
Procedure, shortened: as §1

[19] = target: GlcNAc(a1-4)Gal(b1-4)GlcNAc(b1-3)Gal(b1-4)Glc
Procedure, shortened: as §1

[20] = target: GlcNAc(a1-4)Gal(b1-4)GlcNAc(b1-3)Gal(b1-4)GlcNAc(b1-3)Gal(b1-4)GlcNAc
Procedure, shortened: as §1

[21] = target: GlcNAc(a1-4)Gal(b1-4)GlcNAc(b1-3)Gal(b1-4)[Fuc(a1-3)]GlcNAc(b1-3)Gal(b1-4)[Fuc(a1-3)]GlcNAc
Procedure, shortened: as §1

[22] = target: GlcNAc(b1-2)Man(a1-3)[GlcNAc(b1-4)][GlcNAc(b1-2)Man(a1-6)]Man(b1-4)GlcNAc(b1-4)[Fuc(a1-6)]GlcNAc
Procedure, shortened: as §1

[23] = target: GlcNAc(b1-3)Gal(b1-4)GlcNAc
Procedure, shortened: as §1

[24] = target: GlcNAc(b1-3)Gal(b1-4)GlcNAc(b1-3)Gal(b1-4)GlcNAc(b1-2)Man(a1-3)[GlcNAc(b1-3)Gal(b1-4)GlcNAc(b1-3)Gal(b1-4)GlcNAc(b1-2)Man(a1-6)]Man(b1-4)GlcNAc(b1-4)GlcNAc
Procedure, shortened: as §1

[25] = target: GlcNAc(b1-3)Gal(b1-4)GlcNAc(b1-3)Gal(b1-4)GlcNAc(b1-2)Man(a1-3)[GlcNAc(b1-3)Gal(b1-4)GlcNAc(b1-3)Gal(b1-4)GlcNAc(b1-2)Man(a1-6)]Man(b1-4)GlcNAc(b1-4)[Fuc(a1-6)]GlcNAc
Procedure, shortened: as §1

[26] = target: GlcNAc(b1-3)Gal(b1-4)GlcNAc(b1-3)Gal(b1-4)GlcNAc(b1-3)Gal(b1-4)GlcNAc(b1-2)Man(a1-3)[GlcNAc(b1-3)Gal(b1-4)GlcNAc(b1-3)Gal(b1-4)GlcNAc(b1-3)Gal(b1-4)GlcNAc(b1-2)Man(a1-6)]Man(b1-4)GlcNAc(b1-4)[Fuc(a1-6)]GlcNAc
Procedure, shortened: as §1

B1: rAAL-2 (Agrocybe aegerita) (protein)
chain: MTSNVITQDLPIPVASRGFADIVGFGLDGVVIGRNAVNLQPFLAVKNFAQNAGGWLTTKHVRLIADTTGTGKGDIVGFGNAGVYVSVNNGKNTFADPPKMVIANFGYDAGGWRVEKHLRYLADIRKIGRADIIGFGEKGVLVSRNNGGLNFGPATLVLKDFGYDAGGWRLDRHLRFLADVTGNGHLDIVGFGDKHVFISRNNGDGTFAPAKSVIDNFCIDAGGWKIGDHPRFVADLTGDGTADIIGCGKAGCWVALNNGGGVFGQVKLVINDFGTDKGWQAAKHPRFIADLTGNGRGDVVGFGNAGVYVALNNGDGTFQSAKLVLKDFGVQQGWTVSKHRRFVVDLTGDGCADIIGFGEKETLVSYNDGKGNFGPVKALTNDFSFSGGKWAPETTVCWMANLDSSRH
Question: Which “glycan array binding signal (z-score)” value [1] does the source give for B1 here?
Answer: -0.083

Question: And the “glycan array binding signal (z-score)” value (Fuc(a1-2)[Gal(a1-3)]Gal)?
Answer: -0.221

Question: What about the “glycan array binding signal (z-score)” value [2] of the same binder?
Answer: 0.126

Question: What about the “glycan array binding signal (z-score)” value [3] of the same binder?
Answer: -0.342

Question: What about the “glycan array binding signal (z-score)” value [4] of the same binder?
Answer: -0.274

Question: And the “glycan array binding signal (z-score)” value [5]?
Answer: -0.36

Question: What about the “glycan array binding signal (z-score)” value [6] of the same binder?
Answer: 0.062

Question: What about the “glycan array binding signal (z-score)” value [7] of the same binder?
Answer: -0.234

Question: What about the “glycan array binding signal (z-score)” value [8] of the same binder?
Answer: -0.064

Question: And the “glycan array binding signal (z-score)” value (Gal(b1-4)GlcNAc(b1-2)Man)?
Answer: -0.16

Question: What about the “glycan array binding signal (z-score)” value [9] of the same binder?
Answer: -0.282

Question: And the “glycan array binding signal (z-score)” value [10]?
Answer: -0.482

Question: And the “glycan array binding signal (z-score)” value [11]?
Answer: -0.266

Question: And the “glycan array binding signal (z-score)” value [12]?
Answer: -0.317

Question: And the “glycan array binding signal (z-score)” value [13]?
Answer: -0.113

Question: And the “glycan array binding signal (z-score)” value [14]?
Answer: -0.319

Question: What about the “glycan array binding signal (z-score)” value [15] of the same binder?
Answer: 0.032

Question: What about the “glycan array binding signal (z-score)” value [16] of the same binder?
Answer: 0.004

Question: And the “glycan array binding signal (z-score)” value (Gal3S(b1-4)GlcNAc6S)?
Answer: -0.11

Question: And the “glycan array binding signal (z-score)” value (GalNAc(b1-4)GlcNAc6S)?
Answer: -0.107

Question: What about the “glycan array binding signal (z-score)” value [17] of the same binder?
Answer: 4.67

Question: And the “glycan array binding signal (z-score)” value [18]?
Answer: 3.84

Question: And the “glycan array binding signal (z-score)” value [19]?
Answer: 4.64

Question: What about the “glycan array binding signal (z-score)” value [20] of the same binder?
Answer: 6.15

Question: And the “glycan array binding signal (z-score)” value [21]?
Answer: 3.9

Question: And the “glycan array binding signal (z-score)” value [22]?
Answer: -0.068

Question: And the “glycan array binding signal (z-score)” value [23]?
Answer: 4.11

Question: And the “glycan array binding signal (z-score)” value [24]?
Answer: 3.92

Question: And the “glycan array binding signal (z-score)” value [25]?
Answer: 4.05

Question: What about the “glycan array binding signal (z-score)” value [26] of the same binder?
Answer: 4.52
